From ChEMBL document CHEMBL3988442, “University of Dundee, Small-Polar-MMV Screening Library” (2021)
About 13,000 (27%) of roughly 48,000 compounds showed an effect of 50% or more. The list shows a part of the results.

Each molecule was assayed on Wolbachia pipientis (assay: Anti-Wolbachia Cell-Based Screen). Conditions: 5 µM.
Type: functional
Design: scale not given: in the data most compounds retested in dose-response had high values

| SMILES | Percent Effect |
| --- | --- |
| CCN(CC)c1ccc(CNC(=O)c2cnc(C)cn2)cn1 | 0.4576% |
| O=C(NCc1nnc2ccccn12)N1CCOC(c2cccs2)C1 (stereo unspecified) | -3.405% |
| Cn1nnnc1SCCNC(=O)CC1CCc2ccccc21 (stereo unspecified) | 1.963% |
| COCCN(Cc1sccc1C)C(=O)C1CCN(C(C)C)CC1 | 1.745% |
| COc1cccnc1NC(=O)c1ccc(COCC(F)(F)F)cc1 | 77.14% |
| CCN1CCN(c2ccc(C(=O)NC(C)c3ccncc3)cc2)CC1 (stereo unspecified) | -3.258% |
| CCCc1noc(CS(=O)(=O)c2cccc(OC)c2)n1 | 19.11% |
| CC(=O)N1CCCC1c1ccc(Br)cn1 (stereo unspecified) | 103.5% |
| CCCc1nc(C(=O)NCCCn2nnc3ccccc32)cs1 | 3.085% |
| Cc1ncc(CN(C)C(=O)Nc2cccc(CN3CCOC3=O)c2)s1 | 6.587% |
| CC(CCNC(=O)N1CCC1)N(C)C(=O)OC(C)(C)C (stereo unspecified) | -2.382% |
| COc1cccc2cc(CNCc3ccnc(N4CCOCC4)c3)oc12 | -10.04% |
| Cc1cnn(CCNCc2ccc(OCc3csc(C)n3)cc2)c1 | -5.1% |
| CCN(CC)CCCC(C)NC(=O)c1ccccc1-n1cccn1 (stereo unspecified) | 7.306% |
| c1ncn(CC2CN(CCCOc3ccc4c(c3)OCO4)CCO2)n1 (stereo unspecified) | 97.52% |
| O=C(COC1CCCC1)N1CCCN(c2ncccn2)CC1 | -14.8% |
| CC(C)(C)C(=O)NCCc1ccn(-c2ccccc2)n1 | 8.286% |
| Cc1cc(C)n(CC2CCCN2C(=O)c2c[nH]c3ncccc23)n1 (stereo unspecified) | -7.335% |
| COC(=O)C(NC(=O)COC1CCCCC1)c1ccccc1 (stereo unspecified) | 3.192% |
| CCN1CCN(C2CCN(Cc3nc(-c4ccoc4)no3)CC2)C1=O | -10.87% |
| Cn1nc(C2CCCN(Cc3ccc(F)cc3F)C2)c2nccnc21 (stereo unspecified) | 118.1% |
| CN(Cc1ccncn1)C(=O)C1(Oc2ccc(Cl)cc2)CCNCC1 | -1.2% |
| O=C(NCc1ccccn1)[C@]12COC[C@H]1CN(Cc1ccccc1F)C2.O=C(O)C(F)(F)F.O=C(O)C(F)(F)F | 103.6% |
| CCC(=O)N1CCC2(COCc3c(C)nc(NCc4ccco4)nc32)C1 (stereo unspecified) | 0.949% |
| CCc1cnc(N2C[C@@H]3[C@@H](C(=O)NC(C)C)CCS(=O)(=O)[C@@H]3C2)nc1 | -2.445% |
| Fc1ccccc1-c1cccc(C2CCCN(C3CCOCC3)C2)n1 (stereo unspecified) | 71.52% |

| SMILES | Percent Effect |
| --- | --- |
| Cn1cc(S(=O)(=O)NC(CO)Cc2c[nH]c3ccccc23)cn1 (stereo unspecified) | -17.12% |
| O=S1(=O)CCCN(Cc2ccccc2OCC(F)(F)F)CC1 | 7.623% |
| CCN(CCn1cccn1)C(=O)CN1C(=O)OC[C@@H]1c1ccccc1 | -1.306% |
| Cc1ccc(NC(=O)NCC2CCS(=O)(=O)C2)cc1Cl (stereo unspecified) | 41.82% |
| NCCSc1nccc(-c2cnc(C3CC3)nc2-c2ccco2)n1 | 112.5% |
| CNC(=O)c1cc2c(nc1NCC(C)C)CCN(C)CC2.O=C(O)C(F)(F)F.O=C(O)C(F)(F)F | -3.691% |
| Cc1nc(C)n(CC2CCCCN2CCCS(N)(=O)=O)n1 (stereo unspecified) | -48.39% |
| Cc1ccc(C(=O)N2CCC3(CC2)CN(CCN(C)C)C(=O)O3)c(F)c1 | 62.77% |
| O=C(NCC(F)(F)F)c1coc(COc2cccc(F)c2)n1 | -8.912% |
| CN(C)c1ncnc2c1CCN(C(=O)c1sccc1S(N)(=O)=O)C2 | -19.94% |
| Cc1noc(CCCC(=O)NC(C)c2nnc3n2CCC3)n1 (stereo unspecified) | -11.73% |
| CCCc1nc(CN2CCCC2Cn2cncn2)no1 (stereo unspecified) | 115.4% |
| CCC(O)CN(CC(=O)NC(=O)NC1CC1)c1ccccc1 (stereo unspecified) | -6.258% |
| Cn1cnn(Cc2c(F)cccc2Br)c1=O | 12.84% |
| Cc1n[nH]c(CN2CCN(CC3CC3)[C@@H]3CS(=O)(=O)C[C@@H]32)n1 | 6.272% |
| O=C(C1CC(=O)N(c2n[nH]c3cc(Br)ccc23)C1)N1CCOCC1 (stereo unspecified) | 93.25% |
| CC(=O)NCCNC(=O)c1sccc1Br | 4.913% |
| CCc1nc(N2CCN(c3ncccc3C#N)CC2)c2cnn(C)c2n1 | -1.782% |
| O=C(O)C(F)(F)F.O=C(c1ccc2ccc(N3CCN(CC4CC4)CC3)n2c1)N1CCCO1 | -6.167% |
| Cc1cc(SCC(=O)O)nc2nn(CC(F)F)c(C)c12 | 120.4% |
| O=C(c1scc2c1OCCO2)N1CCOC(CCc2ccccc2)C1 (stereo unspecified) | -26.43% |
| CCN(CC)Cc1nc2c(o1)CN(C(=O)c1ccc3[nH]ccc3c1)C2.O=CO | 2.766% |
| CC1CN(C(=O)NCCNc2cnccn2)CCO1 (stereo unspecified) | 93.32% |
| COCCN1C[C@@H](C)[C@@]2(COCCN(C(=O)c3ccoc3)C2)C1 | 1.711% |
| CN(CC1(CO)CCCC1)C(=O)c1cc(COc2ccccc2F)[nH]n1 | 101.7% |
